Test results published in a collection of fitness landscapes (doi:10.1016/j.celrep.2020.107928).
In all, about 81,000 sequences were measured (“one-hybrid fitness for binding NBS DNA”: median about -0.1, highest 2% from about 0.36 on). Only a selection was taken, and the highest values are over-represented in it overall.

B1: Caulobacter ParB omega fusion; a variant is named by its letters at X, in order, B8GW30 (parent)
chain: MESVVVGEPGMSEGRRGLGRGLSALLGEVDAAPAQAPGEQLGGSREAPIEILQRNPDQPRRTFREEDLEDLSNSIREKGVLQPILVRPSPDTAGEYQIVAGERAWRAAQRAGLKTVPIMVRELDDLAVLEIGIIENVQRADLNVLEEALSYKVLMEKFERTQENIAQTIGKSXSHVANXMRLLXLPDEVQSYLVSGELTAXHARAIAAAADPVALAKQIIEGGLSVRETEALARKAPNLSAGKSKGGRPPRVKDTDTQALESDLSSVLGLDVSIDHRGSTGTLTITYATLEQLDDLCNRLTRGI

Variants of: B1
Experiment: one-hybrid fitness for binding NBS DNA (the Noc-binding site; scaled: cognate 1, non-cognate 0); higher = stronger binding
Details: with NBS DNA site
Procedure, shortened: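 Pre- and post-selection plasmids were Illumina-sequenced, three replicate libraries were pooled, and any variant with under 10 reads was removed. The libraries were Caulobacter ParB with four specificity codons randomised, selected in E. coli USO through a HIS3 reporter whose site is 19 bp from the promoter. Cells grew 48 hours at 37°C on M9 without histidine, with 0.1 mM IPTG and 5 mM 3-AT. Fitness is the log change in variant-to-wild-type read ratio, rescaled against cognate and non-cognate.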

Variant | one-hybrid fitness for binding NBS DNA
WSSW | ≤ 0.2
LFHV | ≤ 0.2
YELS | ≤ 0.2
IALF | ≤ 0.2
ESMD | ≤ 0.2
RSFQ | ≤ 0.2
RCNN | ≤ 0.2
RCDH | ≤ 0.2
RRNN | 0.493
RRDH | 0.371
RRND | ≤ 0.2
RRNH | 0.63
RRNP | ≤ 0.2
RRDN | ≤ 0.2
ANST | ≤ 0.2
CRRH | ≤ 0.2
RNTT | 0.215
DAPG | ≤ 0.2
GCTC | ≤ 0.2
QTHI | 0.228
QNEM | ≤ 0.2
WTRW | ≤ 0.2
TLWY | ≤ 0.2
RRFG | 0.279

Variant | one-hybrid fitness for binding NBS DNA
RRAC | 0.328
RRAF | ≤ 0.2
RRAT | 0.782
RRFT | 0.777
RRFQ | 0.267
SIPE | ≤ 0.2
IQKV | ≤ 0.2
PDCE | ≤ 0.2
FSMS | ≤ 0.2
QQNP | ≤ 0.2
KQDT | ≤ 0.2
QQDT | 0.428
QQNN | 0.231
QQDF | ≤ 0.2
QQNT | 0.596
VNKV | ≤ 0.2
GVQT | ≤ 0.2
RNWC | ≤ 0.2
AVGK | ≤ 0.2
QTGA | 0.466
QTHA | 0.441
QTPA | ≤ 0.2
QCNA | 0.369
QMGA | 0.253

Variant | one-hybrid fitness for binding NBS DNA
QHHA | 0.238
QLHA | ≤ 0.2
QTLA | 0.329
QWGA | ≤ 0.2
QTYA | 0.427
QPNA | ≤ 0.2
QSNA | 0.308
LHCQ | ≤ 0.2
VMLE | ≤ 0.2
LRND | ≤ 0.2
AEHT | ≤ 0.2
QTFA | 0.301
QKAA | 0.319
QTSA | 0.397
QDQA | ≤ 0.2
QTAA | 0.44
QCSA | 0.302
QCCA | 0.326
QASA | ≤ 0.2
QTCA | 0.378
QSCA | ≤ 0.2
QTQA | 0.432
QLQA | 0.204
SFSC | ≤ 0.2

Variant | one-hybrid fitness for binding NBS DNA
PSTY | ≤ 0.2
KYQS | ≤ 0.2
AEHP | ≤ 0.2
CVMI | ≤ 0.2
VVAR | ≤ 0.2
NSNP | ≤ 0.2
SNRD | ≤ 0.2
YAHR | ≤ 0.2
QCWA | 0.205
NTKA | ≤ 0.2
QPAA | ≤ 0.2
QTWA | 0.367
QTRA | 0.712
QTMA | 0.32
QCAA | 0.393
QTKA | 0.708
QTVA | 0.317
QTIA | 0.224
QSAA | 0.273
QAWA | ≤ 0.2
NGIG | ≤ 0.2
PFPE | ≤ 0.2
GKAT | ≤ 0.2
ATEG | ≤ 0.2

Variant | one-hybrid fitness for binding NBS DNA
TRRP | ≤ 0.2
HLQN | ≤ 0.2
QLNA | 0.219
QTNA | 0.505
QCTA | 0.326
QPTA | ≤ 0.2
QKNA | 0.378
QTDA | 0.255
QINA | 0.21
QTTA | 0.399
QKDA | ≤ 0.2
ISCK | ≤ 0.2
MLLV | ≤ 0.2
LQRF | ≤ 0.2
HHLI | ≤ 0.2
LHQS | ≤ 0.2
RSNR | 0.526
RINH | ≤ 0.2
RWYR | ≤ 0.2
RWDR | ≤ 0.2
RFNR | 0.325
RSNH | 0.223
RWNR | 0.436
RPNR | ≤ 0.2

Variant | one-hybrid fitness for binding NBS DNA
RSDR | ≤ 0.2
RINR | 0.524
RCNR | 0.586
RIDR | ≤ 0.2
GSSG | ≤ 0.2
PGTF | ≤ 0.2
LPSK | ≤ 0.2
PGGS | ≤ 0.2
RQIG | ≤ 0.2
MIKI | ≤ 0.2
NGIR | ≤ 0.2
FGEY | ≤ 0.2
RHNR | 0.539
RHNN | ≤ 0.2
RHDR | 0.216
NDST | ≤ 0.2
SAPN | ≤ 0.2
YTYC | ≤ 0.2
QRSF | 0.262
QRQL | 0.255
NRQR | ≤ 0.2
DRRR | 0.215
NRYR | ≤ 0.2
QRSR | 0.997

Variant | one-hybrid fitness for binding NBS DNA
QRRR | 1.1
QRQR | 0.987
QRSG | 0.339
DRYR | ≤ 0.2
NRRR | 0.251
QRYR | 0.924
RCHV | ≤ 0.2
LHEL | ≤ 0.2
TCPE | ≤ 0.2
KYMS | ≤ 0.2
NRGR | ≤ 0.2
DRGR | ≤ 0.2
QRLR | 0.945
QRLQ | 0.327
QRLF | 0.238
QRDR | 0.679
QRGR | 1.04
DRCR | ≤ 0.2
QDCR | ≤ 0.2
QRCR | 0.981
DAMG | ≤ 0.2
RDCF | ≤ 0.2
SWLF | ≤ 0.2
THYV | ≤ 0.2

Variant | one-hybrid fitness for binding NBS DNA
EPRD | ≤ 0.2
AGTM | ≤ 0.2
AMGA | ≤ 0.2
QRNR | 1.03
QRHR | 1.06
NRNR | ≤ 0.2
NRHR | ≤ 0.2
DRHR | ≤ 0.2
DRNR | ≤ 0.2
TTSN | ≤ 0.2
DLQW | ≤ 0.2
DYWR | ≤ 0.2
QHAN | ≤ 0.2
QHAH | ≤ 0.2
QHFR | 0.408
QHAR | 0.523
QHFS | ≤ 0.2
QHFN | ≤ 0.2
GISW | ≤ 0.2
ACMF | ≤ 0.2
RFMI | ≤ 0.2
EHLG | ≤ 0.2
SCYH | ≤ 0.2
MRMG | ≤ 0.2

Variant | one-hybrid fitness for binding NBS DNA
RYNP | ≤ 0.2
RYPT | ≤ 0.2
RYNT | 0.514
RYLH | ≤ 0.2
RYKT | 0.604
RYDT | 0.204
RYLT | 0.366
RYYT | 0.349
RYLD | ≤ 0.2
RYRT | 0.664
RYVT | 0.229
RYWT | 0.281
LHLS | ≤ 0.2
ILDG | ≤ 0.2
GDTF | ≤ 0.2
TMRI | ≤ 0.2
MQPC | ≤ 0.2
MRDI | ≤ 0.2
WQSY | ≤ 0.2
RYCC | ≤ 0.2
RYFT | ≤ 0.2
RYAH | ≤ 0.2
RYCT | 0.372
RYAT | 0.461

Variant | one-hybrid fitness for binding NBS DNA
RYCG | ≤ 0.2
TALL | ≤ 0.2
HITC | ≤ 0.2
LYGC | ≤ 0.2
QTRT | 0.891
QHWN | ≤ 0.2
QTWD | ≤ 0.2
QTWT | 0.543
NTRT | ≤ 0.2
DTRT | ≤ 0.2
QHWT | 0.375
QTYT | 0.572
QHWD | ≤ 0.2
QTWH | ≤ 0.2
DQMC | ≤ 0.2
HTHS | ≤ 0.2
SPAK | ≤ 0.2
IRFR | ≤ 0.2
WCIR | ≤ 0.2
QTSF | ≤ 0.2
QTDT | 0.448
QSWT | 0.348
QCWT | 0.461
QPWT | ≤ 0.2

Variant | one-hybrid fitness for binding NBS DNA
QTSC | 0.214
QTND | 0.227
QTNT | 0.71
QTST | 0.61
QTNP | ≤ 0.2
IHPM | ≤ 0.2
MVSY | ≤ 0.2
TTTW | ≤ 0.2
HGWD | ≤ 0.2
LSVE | ≤ 0.2
EWQK | ≤ 0.2
GLRI | ≤ 0.2
TRMF | ≤ 0.2
IGRY | ≤ 0.2
TPKQ | ≤ 0.2
TPVR | 0.513
TCVR | ≤ 0.2
TPVT | 0.375
TPVQ | 0.763
TTSQ | ≤ 0.2
TSVQ | ≤ 0.2
TSSQ | 0.493
TPKT | ≤ 0.2
TPKR | 0.351

Variant | one-hybrid fitness for binding NBS DNA
TCVT | ≤ 0.2
TRSQ | ≤ 0.2
VMCN | ≤ 0.2
SSHR | 0.261
WIIS | ≤ 0.2
QDAC | ≤ 0.2
YRCS | ≤ 0.2
QPDL | ≤ 0.2
QYVG | ≤ 0.2
RKCC | ≤ 0.2
HGRR | ≤ 0.2
EGQR | ≤ 0.2
QMKA | 0.596
QALA | ≤ 0.2
QAVA | ≤ 0.2
QHIA | ≤ 0.2
QIKA | 0.351
QCKA | 0.608
QHVA | ≤ 0.2
QPKA | ≤ 0.2
QAKA | 0.521
QMIA | ≤ 0.2
QHKA | 0.597
QMVA | ≤ 0.2

Variant | one-hybrid fitness for binding NBS DNA
NDTL | ≤ 0.2
YAKI | ≤ 0.2
LRRN | ≤ 0.2
TCKG | ≤ 0.2
WGAS | ≤ 0.2
PPRC | ≤ 0.2
QLLA | ≤ 0.2
QWKA | ≤ 0.2
QKPA | ≤ 0.2
QKKA | 0.577
QSKA | 0.558
QLVA | ≤ 0.2
QLKA | 0.466
QKVA | ≤ 0.2
QSVA | ≤ 0.2
AVKE | ≤ 0.2
NQRA | ≤ 0.2
FGAF | ≤ 0.2
